HT1080-NT tox: qHTS for induction of synthetic lethality in tumor cells producing 2HG: qHTS for the HT-1080-NT fibrosarcoma cell line; HT-1080-NT fibrosarcoma viability, CellTiter-Glo ATP luminescence, 48 h; Potency, µM (series often up to 46.1 µM), without a hit: at the highest dose activity, negative = less viability, hits mostly cytotoxic; 360,000 tested, 1.6% active; AID 686970, 2013;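 also: NT is the 2HG producing partner of a matched IDH1 knockdown line; 0% = DMSO-treated cells and -100% = media-only wells without cells; nearly all actives have a fitted effect of over 55% in size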
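Compounds were tested in concentration-response format on HT-1080-NT cells for 48 hours at 37 degrees C. Cell viability came from CellTiter-Glo luminescence; curves were classified by r2, response magnitude and activity.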
TDP1 cell noCPT: qHTS for Inhibitors of human tyrosyl-DNA phosphodiesterase 1 (TDP1): qHTS in cells in absence of CPT; AID 686978, 2013; DT40 Tdp1-/- hTDP1 cells, no CPT, ATP luminescence, 48 h; Potency, µM (highest dose often 46.2 µM), for inactives: at the highest dose activity change, negative = growth inhibition, hits mostly inhibitors; 420,000 tested, 15% active; also: nearly all actives have a fitted effect of over 55% in size
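Stably hTDP1-transfected Tdp1-null chicken DT40 cells were treated with library compounds minus camptothecin and grown for at least 48 hr at 37 °C, after which cellular ATP was quantified by luminescence.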
HT1080 IDH1KD tx: qHTS for induction of synthetic lethality in tumor cells producing 2HG: qHTS for the HT-1080-IDH1KD cell line | Potency, µM (top dose mostly 46.1 µM), for the others: at the highest dose activity, negative = toxicity, most hits filed as cytotoxic | 360,000 tested, 2% active | HT-1080 IDH1 knockdown viability, ATP luminescence, 48 h | AID 686971, 2013;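 also: 0% = DMSO wells and -100% = cell-free medium wells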
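In this qHTS, HT-1080 cells depleted of IDH1 are exposed for 48 h at 37 °C to compound titrations. Toxicity is scored from CellTiter-Glo luminescence, with DMSO as full viability and medium alone as none.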
DT40 TDP1 CPT: qHTS for Inhibitors of human tyrosyl-DNA phosphodiesterase 1 (TDP1): qHTS in cells in presence of CPT | 420,000 tested, 12% active | Potency, µM (doses to about 46.2 µM), for inactives: top-dose activity change, negative = growth inhibition, usual class: inhibitors | chicken DT40 Tdp1-/-;hTDP1 cells + 20 nM CPT, ATP luminescence, 48 h; also: nearly all actives have a fitted effect of over 55% in size
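Chicken DT40 Tdp1-/- cells stably complemented with human TDP1 were seeded at 400 cells/well in medium containing 20 nM camptothecin, exposed to pin-transferred compounds, and grown at 37 °C for at least 48 hr. Viability was read as ATP luminescence.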
KB-V1 MDR tox: qHTS assay for MDR1-selective chemotherapeutics: Primary screen using the drug-selected MDR subline cells KB-V1 | KB-V1 MDR cells viability, CellTiter-Glo, 72 h | Potency, µM (top dose mostly 46.1 µM), most hits filed as cytotoxic | 400,000 tested, 3.4% active | AID 1347076, 2019; also: nearly all actives have a fitted effect of over 60% in size
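Following 72 h at 37 degrees C with compound, KB-V1 cell viability was read by CellTiter-Glo luminescence, medium being phenol-red-free DMEM plus 10% FBS; concentration-response parameters came from normalized, curve-fitted qHTS data.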
KB-3-1 tox: qHTS assay for MDR1-selective chemotherapeutics: Primary screen using the parental adenocarcinoma cell KB-3-1 | KB-3-1 viability, CellTiter-Glo ATP luminescence, 72 h | Potency, µM (top dose mostly 46.1 µM), usual class: cytotoxic | 400,000 tested, 1.4% active; also: nearly all actives have a fitted effect of over 60% in size
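KB-3-1 parental drug-naive adenocarcinoma cells in DMEM/10% FBS, incubated 72 h at 37 C with pin-transferred compounds across a concentration series. Viability by CellTiter-Glo luminescence; concentration-response curves fitted after normalization.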
* hit, by the source's call; i = inactive; u = inconclusive; x = no result shown; [ ] = dose if it differs, or a comment. An excerpt weighted towards active compounds, which were near 19% of everything screened. Calls follow the shape of the dose curve; as a rule, active = well fitted curve in the direction sought with a large enough effect; inconclusive = small, poorly fitted or top-dose-only effect, or another doubt; inactive = no such curve, though single readings can be large; an effect the other way counts as inactive or inconclusive. Unless noted, % is scaled to controls: 0 for no effect and ±100 for the full control effect; potency is read from the fitted curve at half-maximal effect.

SMILES | HT1080-NT tox | TDP1 cell noCPT | HT1080 IDH1KD tx | DT40 TDP1 CPT | KB-V1 MDR tox | KB-3-1 tox
O=C(COC(=O)c1ccc[nH]c1=O)NCCCc1ccccc1 | -4%[9.24 µM] | 11% | 1% | -6% | u | i
COc1cc2c(cc1OC)CN(C(=O)c1ccc(-c3ccccc3)cc1)CC2 | -2% | u | 8% | u | i | i
CCCCCCNC(=O)c1cn(CC)c2cc(N3CCN(C)CC3)c(F)cc2c1=O | 16µM* | 26µM* | u | 21µM* | i | i
CCOC(=O)C1(Cc2cccc(Cl)c2)CCCN(C(=O)c2cccc(C)n2)C1 (configuration not stated) | 0% | u | -14% | u | i | i
NC(Cc1ccc(F)cc1)c1csc(Nc2ccc(C(=O)NCCCO)cn2)n1 (configuration not stated) | -16% | u | -18% | u | i | i
O=C(NC1CCCC1)C1CCCN1C(=O)Oc1ccccc1 (configuration not stated) | 2% | 19% | 1% | 6% | i | i
Cc1ccc(OCCCCN2CCCC(C)C2)c([N+](=O)[O-])c1 (configuration not stated) | -2% | 23µM* | 4% | 18µM* | u | i
O=C(c1ccc(F)cc1)N1CCC(C(=O)N(Cc2ccccc2)c2ccccc2)CC1 | -6% | 18µM* | 2% | 23µM* | i | i
N#Cc1ccc(-c2cccs2)nc1SCc1c(F)cccc1Cl | x | 0.65µM* | x | 0.82µM* | u | u
CN(CC(=O)Nc1c(Cl)cccc1Cl)C(=O)CCC(=O)c1ccccc1 | 2% | -13% | 7% | -24% | u | i
O=C(NCCc1ccccc1)c1ccc2c(c1)N(Cc1ccccc1F)C(=O)c1ccccc1S2=O (configuration not stated) | x | u | x | u | i | i
O=C(Nn1c(-c2ccc(Br)cc2)nc2ccccc2c1=O)c1cccnc1 | 4% | 23µM* | -8% | u | i | i
COc1ccc2oc(C(=O)NCCc3ccccc3)c(C)c2c1 | 4% | u | -2% | 0% | i | i
Cc1ccc(C)c(NC(=O)C(=O)NCCc2c[nH]c3ccccc23)c1 | 24% | u | -15% | -29% | i | i
O=C(/C=C\c1ccccc1)NC1CC(=O)N(c2ccccc2)C1 (configuration not stated) | x | -7% | x | -16% | x | x
COc1ccc(C(=O)/C=C/Nc2ccc(S(=O)(=O)Nc3cccc(C(C)=O)c3)cc2)cc1 | -20% | 23µM* | -27% | u | i | i
CC(C)[C@H]1C(=O)Nc2ccccc2N1C(=O)N[C@@H](Cc1ccccc1)C(=O)N[C@H](C(=O)O)c1ccccc1 | 0% | -8% | 4% | 8% | i | i
CCOc1ccc(CNC(=O)Cn2ccc3cc(S(=O)(=O)N4CCCCCC4)ccc32)cc1 | -7% | 26µM* | -5% | 16µM* | i | u
COC(=O)Nc1ccc(S(=O)(=O)N2CCC(C(=O)NC3CCCCC3)CC2)cc1 | -9% | u | -2% | -26% | i | i
COc1cccc(-c2nn(C)c3sc(C(=O)N4CCN(c5cccc(C)c5)C(C)C4)cc23)c1 (configuration not stated) | x | 23µM* | x | 21µM* | i | i
COc1ccc(OCC(=O)Nc2ccccc2N2CCN(C)CC2)cc1 | -8% | -22% | -2% | -12% | i | i
CCN(CC)S(=O)(=O)c1cccc(NC2=NCCCCC2)c1 | 1% | 24% | -1% | -14% | i | i
O=C1C2C3c4ccccc4C(c4ccccc43)[C@@H]2C(=O)N1c1ccccn1 (some centres not stated) | -10% | 21µM* | 0% | u | i | i
O=C1NC[C@@H](c2ccccc2)OC(=O)[C@@H](Cc2ccc(F)cc2)CC/C=C/C[C@H]1CC(=O)N(CCO)Cc1ccccc1 | u | 18µM* | x | 13µM* | u | u
Cn1c(CNc2ccc(Cl)cc2)nc2ccccc21 | -17% | u | -2%[9.24 µM] | 16µM* | 21µM* | i
SMILES | HT1080-NT tox | TDP1 cell noCPT | HT1080 IDH1KD tx | DT40 TDP1 CPT | KB-V1 MDR tox | KB-3-1 tox
Cc1ccc(C(=O)OCC(=O)Nc2ccccc2)cc1S(=O)(=O)N1CCCCC1 | 1%[9.24 µM] | -8% | 1% | -9% | u | i
COc1cccc(NC(=O)C(Sc2nnc(Nc3ccccc3C)s2)c2ccccc2)c1 (configuration not stated) | -22% | 21µM* | u | 16µM* | i | i
CCOCCc1nn2c(=O)cc(COC(=O)c3ccccc3NC(=O)c3ccc(C)cc3)nc2s1 | x | 5% | x | -17% | i | i
O=C(Nc1nccs1)c1cc(-c2ccncc2)nc2ccccc12 | 2% | u | -18% | -25% | u | i
COc1ccc(-c2ccc(C(=O)NCc3ccncc3)c3occc23)c(C)c1 | -30% | 1.8µM* | u | 2.1µM* | i | i
COc1cc(C(=S)N2CCN(c3cccc(Cl)c3)CC2)ccc1O | u | 18µM* | 16µM* | 10µM* | u | 8.2µM*
OC(CNCc1ccc(F)cc1)(c1ccc(F)cc1)c1ccc(F)cc1 | -27% | u | -23% | 23µM* | u | u
COc1ccc(Nc2nc(C(=O)NCc3ccco3)cs2)cc1 | -22% | u | -7% | 23µM* | 16µM* | 16µM*
Cc1ccc([C@H]2N[C@]3(CCCN(Cc4ccc(Cl)cc4)C3=O)[C@H]3C(=O)N(Cc4ccccc4)C(=O)[C@@H]23)cc1 | -14% | u | -22% | u | i | u
COc1cc(CNC2CCCCCCC2)cc(Cl)c1OCC(N)=O | -17% | -13% | -4% | -13% | i | i
CC(=C/c1ccc(C(C)C)cc1)/C=N/NC(=O)Cn1nc(C)cc1C | -1% | 29µM* | -17% | u | i | i
COc1ccc(-c2ccc(SCc3ccccn3)nn2)cc1OC | 7% | u | -1% | 13µM* | u | i
C=C1C[C@@]23CC4C5[C@@]6(C)C[C@H](O)C[C@@]57C2[C@H](O)[C@@H]1[C@H](O)[C@H]3[C@H]7N4C6 | x | -9%[9.04 µM] | x | -14%[9.04 µM] | x | x
Cc1ccc(NC(=S)NCCc2ccc(F)cc2)c(C)c1 | -2% | u | -3% | -9% | i | i
CCC(=O)N1CCCc2cc(S(=O)(=O)CCC(=O)Nc3ccccc3C)ccc21 | 12% | -27% | -5% | -15% | i | i

Compound activity: PubChem, National Center for Advancing Translational Sciences (NCATS)
